Potency and cytotoxicity increase data for 22 compounds are collected here from PubChem BioAssay (Tox21).

Records with an inconclusive call do not appear. Entries that show only a call come without a potency. A number with no mark means an inactive call. Calls of active or inactive are those of the source. The call rests on the fitted dose curve; in most records, active means well fitted activation curve with a large enough effect in the repeat runs; inconclusive means weak or mixed curves; inactive means flat fitted curve, though single readings scatter.
Potency means the concentration at half of the fitted maximal effect.

The test can be described thus: A CellTox Green Cytotoxicity Assay to monitor cytotoxicity in HepG2 cells - 16 hour (AID 1224876). Further: nearly all actives have a fitted effect of over 45% in size. The following applies: CellTox Green fluorescence; series mostly up to 76.8 µM. The essentials:
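Real-time, homogeneous cytotoxicity readout: dead-cell DNA staining by CellTox Green in HepG2 monolayers, fluorescence measured at timed intervals up to 40 h of continuous compound exposure.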
As for `CNC(=O)N(c1ccccc1)c1ccccc1`, the Potency result was “inactive”.

Take `CC1(C)C(=O)N(Br)C(=O)N1Cl`: the Potency result is “inactive”.

Turning to `CCCCCCCCSCCO`, the Potency entry is “inactive”.

Consider `CC#N`, for which the Potency entry is “inactive”.

As for `OC/C(Br)=C(\Br)CO`, the Potency result was “inactive”.

Turning to `CC1=CC(=O)CC(C)(C)C1(O)/C=C/C(C)=C\C(=O)O` (configuration not stated), the Potency result is “inactive”.

As for `CCCOC(=O)c1ccc(N)cc1`, the Potency entry is “inactive”.

Take `CCCCC(CC)CNCC(CC)CCCC` (configuration not stated): the Potency entry was “inactive”.

For `O=C(CCC1CCN(Cc2ccccc2)CC1)c1ccc2c(c1)NCCCC2`, the Potency result was “inactive”.

For the compound `CC(=O)OCC(=O)[C@H]1CC[C@H]2[C@@H]3CCC4=CC(=O)CC[C@]4(C)[C@H]3CC[C@]12C`, the Potency entry is “inactive”.

`COC(=O)c1cc(Cl)ccc1NS(=O)(=O)C(F)(F)F`: the Potency result was “inactive”.

With `CC(=O)CC(c1ccc([N+](=O)[O-])cc1)c1c(O)c2ccccc2oc1=O` (configuration not stated), the Potency entry was “inactive”.

For the compound `CCOC(=O)c1ccccc1OC`, the Potency entry is “inactive”.

As to `c1cnc2c(n1)CCCC2`, the Potency was 38.9 µM (active).

On to `CO[C@H]1O[C@H](CO)[C@@H](O)[C@H](O)[C@H]1O`, for which the Potency entry was “inactive”.

In the case of `O=C(/C=C/c1ccccc1)OCCCc1ccccc1`, the Potency entry was “inactive”.

Regarding `C=CCCCCCCCCCCCCCCCC`, the cytotoxicity increase was -18.8% [at 6.97 µM].

As for `CCCCC(=O)O[C@]1(C(=O)CO)CC[C@H]2[C@@H]3CCC4=CC(=O)CC[C@]4(C)[C@H]3[C@@H](O)C[C@@]21C`, the Potency entry was “inactive”.

As for `CC1CC(O)CC(C)(C)C1` (configuration not stated), the Potency entry is “inactive”.

Turning to `N#C[C@@H]1C[C@@H]2C[C@@H]2N1C(=O)[C@@H](N)C12CC3CC(CC(O)(C3)C1)C2`, the Potency entry is “inactive”.

As to `O=Cc1c(Cl)cccc1Cl`, the Potency entry is “inactive”.

With `CCCCCCCCCCCCCCCCBr`, the cytotoxicity increase is -3.1% [at 15.8 µM].
